In the library only some 3.9% were active in any assay of this set; here they are far more common.
PLCb3 inh – blocks human PLC-beta3 enzyme activity; Purified PLC-beta3, fluorogenic substrate, fluorescence; inhibition, % at 12.2 µM; 370,000 compounds, 0.18% hits; AID 720704; in the data active = inhibition above about 11%;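 note: 0% = median of compound wells on plate and 100% = full blocker control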
PLCg1 inh – PLC-gamma1 (human) inhibition, primary screen; P19174; purified PLC-gamma1, fluorogenic substrate, fluorescence; inhibition, % at 12.2 µM; 370,000 compounds, 0.84% hits; in the data active = inhibition above about 9.5%
HIF act – HIF pathway transcriptional activation; 300,000 compounds, 0.32% hits; AID 1910; U2OS HRE-luciferase reporter, luminescence; normalized: DMSO 0%, desferrioxamine 100%; activation, % at 7.5 µM (by protocol);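 active = mean activation of at least 10% of the iron chelator positive control signal, with at least half of replicates also reaching 10%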
sPLA2-III inh – Inhibits HGIII-sPLA2 liposome hydrolysis, primary screen; AID 743126; QFRET BODIPY PC-A2 liposome hydrolysis, fluorescence; inhibition, % at 12.2 µM; 370,000 compounds, 0.56% hits; Q9NZ20;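 active = inhibition above mean plus 3 SD of compounds lying within the high and low control bounds, cut at about 19% in these data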;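 note: 0% = median of test compound wells and 100% = no enzyme DMSO wells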
Target sequence (Q9NZ20 whole entry, looked up): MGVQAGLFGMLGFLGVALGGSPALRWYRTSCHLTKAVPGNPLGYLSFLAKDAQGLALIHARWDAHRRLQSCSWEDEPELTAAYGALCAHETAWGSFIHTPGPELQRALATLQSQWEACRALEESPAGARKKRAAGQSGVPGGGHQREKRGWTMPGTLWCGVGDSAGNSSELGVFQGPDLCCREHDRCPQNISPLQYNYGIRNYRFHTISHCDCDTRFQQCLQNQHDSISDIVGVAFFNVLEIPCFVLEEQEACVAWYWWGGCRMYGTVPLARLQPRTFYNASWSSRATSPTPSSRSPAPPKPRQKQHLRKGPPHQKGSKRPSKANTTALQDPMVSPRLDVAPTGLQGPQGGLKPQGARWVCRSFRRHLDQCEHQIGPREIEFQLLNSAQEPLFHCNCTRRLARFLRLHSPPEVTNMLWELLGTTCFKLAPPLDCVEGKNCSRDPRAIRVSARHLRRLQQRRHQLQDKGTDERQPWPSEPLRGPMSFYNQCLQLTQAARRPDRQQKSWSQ
AHR activator – human AHR activation; AHR-responsive luciferase reporter cells, luminescence; activation, % at 5 µM; 320,000 compounds, 2.5% hits; AID 2796; in the data active = activation above about 47%;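 note: 0% = vehicle wells and 100% = reference agonist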
Yeast superoxide – caloric restriction mimetics inhibiting age-related superoxide in yeast | 330,000 compounds, 0.18% hits | S. cerevisiae aged cells, superoxide DHE fluorescence; hits give low values | superoxide response (% of plate mean), % at 10 µM | AID 2690;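 active = superoxide response under a set limit, about three screen SD below normal, cut at about 65% in these data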;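 note: yeast aged for seven days with compound at 30 °C before DHE staining; 100% = average MFI of all compound-treated wells on the plate with controls excluded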
* hit, by the source's call.

For Cc1ccc(-c2cc(-c3ccccc3)nc(N/N=C/c3cccnc3)n2)cc1 the results were PLCb3 inh -46, PLCg1 inh -39, HIF act -1, sPLA2-III inh -8, AHR activator 63* and Yeast superoxide 102.
`CCOC(=O)N1CCN(C(=O)CCCn2c(=S)[nH]c3ccsc3c2=O)CC1` gave PLCb3 inh -6, PLCg1 inh -3, HIF act 0, sPLA2-III inh 8, AHR activator 3 and Yeast superoxide 105.
Screening CCOc1ccccc1NC(=O)Nc1cccc(NC(C)=O)c1 returned PLCb3 inh -5, PLCg1 inh 2, HIF act 0, sPLA2-III inh -3, AHR activator 18 and Yeast superoxide 102.
`Cc1cc(OCC(=O)OCC(=O)N2CC(C)CC(C)C2)ccc1Cl` (configuration not stated) gave PLCb3 inh -6, PLCg1 inh -3, sPLA2-III inh -2, AHR activator 0 and Yeast superoxide 109.
For C=CCN(Cc1ccc(OC)c(OC)c1)C(=O)c1cc2cc(F)ccc2[nH]1 the results were PLCb3 inh -7, PLCg1 inh -3, HIF act 0, sPLA2-III inh -20, AHR activator 47* and Yeast superoxide 109.
Cc1c(C(=O)N2CCc3ccccc3C2)oc2ccccc12 was read as PLCb3 inh -10, PLCg1 inh 0, HIF act 2, sPLA2-III inh -2, AHR activator 59* and Yeast superoxide 112.
`Cc1[nH]c2ccccc2c1-c1csc(N)n1` gave PLCb3 inh -14, PLCg1 inh -9, HIF act 0, sPLA2-III inh 2 and Yeast superoxide 108.
`COC(=O)c1ccccc1NC(=S)N(Cc1ccc2c(c1)OCO2)Cc1cc2ccc(OC)cc2[nH]c1=O` gave PLCb3 inh 1, PLCg1 inh -1, HIF act 1, sPLA2-III inh -9, AHR activator 21 and Yeast superoxide 112.
For Cc1ccc(-n2nc(C)c3c2OC(N)=C(C#N)C3c2ccoc2)cc1 (configuration not stated) the results were PLCb3 inh -4, PLCg1 inh -2, HIF act 0, sPLA2-III inh 1, AHR activator 51* and Yeast superoxide 98.
For CC(C)n1nc(Cc2cccc3ccccc23)c(C#N)c1N the results were PLCb3 inh -1, PLCg1 inh 3, HIF act 1, sPLA2-III inh -14, AHR activator 62* and Yeast superoxide 95.
O=C(Nc1nc(-c2cccs2)cs1)c1ccc(S(=O)(=O)N2CCCCC2)cc1 was read as PLCb3 inh -70, PLCg1 inh -54, HIF act 0, sPLA2-III inh -14, AHR activator 20 and Yeast superoxide 109.
Screening Cn1c(=O)n(C)c2cc3[nH]cnc3cc21 returned PLCb3 inh -8, PLCg1 inh -1, HIF act 0, sPLA2-III inh 6, AHR activator -1 and Yeast superoxide 109.
Cc1c(NS(=O)(=O)c2ccc3c(c2)OCCO3)cccc1-c1nc2cccnc2s1 was read as PLCb3 inh -14, PLCg1 inh -13, HIF act 0, sPLA2-III inh -20, AHR activator 2 and Yeast superoxide 70.
For CCN(CC)C(=O)c1[nH]cnc1C(=O)Nc1ccc(OC)cc1 the results were PLCb3 inh 1, PLCg1 inh 5, HIF act 0, sPLA2-III inh -2, AHR activator 65* and Yeast superoxide 98.
COc1ccc(NC(=S)Nc2ccc3snnc3c2)cc1 was read as PLCb3 inh -4, PLCg1 inh 1, HIF act 6, sPLA2-III inh 1, AHR activator 67* and Yeast superoxide 81.
Screening Cc1cc(C)nc(/N=C(\N)Nc2ccc(C(C)C)cc2)n1 returned PLCb3 inh -4, PLCg1 inh 3, HIF act 1, sPLA2-III inh 0, AHR activator 4 and Yeast superoxide 94.
C/C(=N\NC(=O)c1c(C)nc2ccccn12)c1ccc(O)cc1O was read as PLCb3 inh -11, PLCg1 inh -5, HIF act 13*, sPLA2-III inh 12, AHR activator 5 and Yeast superoxide 111.
For Cc1c(C)n(Cc2ccc(-c3ccccc3C(=O)O)cc2)c2ccc(C(=O)N[C@@H](C)c3ccc(Br)cc3)cc12 the results were PLCb3 inh -21, PLCg1 inh -9 and sPLA2-III inh -62.
`COc1cc(C(=O)N2CCN(CCCc3ccccc3)CC2)cc(OC)c1OC` gave PLCb3 inh -6, PLCg1 inh 2, HIF act 1, sPLA2-III inh 13, AHR activator 3 and Yeast superoxide 106.
Screening CCn1c(/C=C/c2ccccc2)nc2ccccc2c1=O returned PLCb3 inh -10, PLCg1 inh -4, HIF act 0, sPLA2-III inh -7, AHR activator 79* and Yeast superoxide 101.
For COc1cc(NC(=O)C2CCN(S(=O)(=O)c3ccc4c(c3)CC(C)N4C(C)=O)CC2)cc(OC)c1OC (configuration not stated) the results were PLCb3 inh -4, PLCg1 inh 0, HIF act 0, sPLA2-III inh -8, AHR activator 5 and Yeast superoxide 114.
`COc1ccc(OC)c(S(=O)(=O)NCc2ccccc2)c1` gave PLCb3 inh 0, PLCg1 inh 2, HIF act -1, sPLA2-III inh 5, AHR activator 0 and Yeast superoxide 105.
`COc1ccccc1CCC(=O)N(Cc1ccccc1)c1c(N)n(Cc2ccccc2)c(=O)[nH]c1=O` gave PLCb3 inh -5, PLCg1 inh 0, HIF act 0, sPLA2-III inh -7, AHR activator 1 and Yeast superoxide 97.
COc1ccccc1NC(=O)c1sc(NC(=O)c2ccco2)c(C#N)c1C was read as PLCb3 inh -7, PLCg1 inh -2, HIF act 0, sPLA2-III inh 9, AHR activator 66* and Yeast superoxide 100.
COc1cccc(CN2CCN(S(=O)(=O)c3ccc(Br)cc3)CC2)c1 was read as PLCb3 inh -1, PLCg1 inh 4, HIF act 0, sPLA2-III inh 5, AHR activator -2 and Yeast superoxide 101.
`C#CCCN([C@H](C(=O)OC)C(C)C)S(=O)(=O)c1ccccc1Br` gave PLCb3 inh -1, PLCg1 inh -1 and sPLA2-III inh 3.
For CN(CC(=O)Nc1ccc(Cl)c(C(F)(F)F)c1)C(=O)Cn1cc([N+](=O)[O-])ccc1=O the results were PLCb3 inh -10, PLCg1 inh -12, sPLA2-III inh -4, AHR activator 1 and Yeast superoxide 111.
Screening Cn1c(=O)cc(OCC(=O)N2CCCc3ccccc32)c2ccccc21 returned PLCb3 inh -4, PLCg1 inh 2, HIF act 0, sPLA2-III inh -4, AHR activator 50* and Yeast superoxide 123.
COc1ccc(CN(C)CCc2ccccn2)cc1OC was read as PLCb3 inh 13*, PLCg1 inh 11*, HIF act 0, sPLA2-III inh 12, AHR activator 0 and Yeast superoxide 99.

Screens from PubChem BioAssay.
